Laboratory results from PubChem BioAssay AID504621 (Broad Institute, 2011).
Values joined by “and” are separate entries in the source; they are usually repeats but may differ in a detail not shown here. Equal entries are not always repeated. Out of some 310,000 compounds screened, about 970 (0.31%) were called active. The sample holds actives, similar compounds and a random draw of the others, so the mix is not that of the screen. A number with no mark means an inactive call.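 The calls were made as follows: active = every replicate shows inhibition above about 80%, whatever the replicate mean (limit read from the data); inconclusive = mean inhibition reaches the set limit but some replicate falls short; inactive = the rest.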

Experiment: growth inhibition of PfHsp90-expressing yeast, primary screen, antimalarial PfHsp90 inhibitor project, S. cerevisiae, BacTiter-Glo luminescence, single point, set 2 (AID 504621);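 also: yeast relying on Plasmodium falciparum Hsp90 in place of its own; 0% = DMSO neutral controls and 100% = 20 µM radicicol positive controls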
Details: BacTiter-Glo ATP, 48 h, at 9.4 µM, stronger effect = higher value, yeast lacking PDR1 and PDR3 efflux regulators

| Structure (SMILES) | inhibition |
| --- | --- |
| O=C(Nc1ccn(CCCNCc2ccc3[nH]ccc3c2)c(=O)n1)OCc1ccccc1 | -7.16% |
| Cc1ccc2nc(Nc3ccccc3)cc(C)c2c1 | -1.32% |
| O=C(NCc1ccc2c(c1)OCO2)c1c(-c2ccsc2)sc2ccccc12 | 20.1% |
| COc1ccc(C(=O)/C=C/c2ccc(-c3ccccc3)cc2)cc1CSCC(=O)O | 105% (active) |
| COC(=O)Cn1cc(/C=C/[N+](=O)[O-])c2ccccc21 | -17% |
| O=C(Nc1ccc(S(=O)(=O)N2CCOCC2)cc1)C1CCN(S(=O)(=O)c2ccc(Cl)cc2)CC1 | -11.4% |
| COc1ccccc1NC(=O)N(O)C1(C#N)CCCCC1 | -17.6% |
| O=[N+]([O-])c1ccc(C=NN=Cc2ccc([N+](=O)[O-])cc2)cc1 | -1.39% |
| CC(C)N(C(=O)[C@H]1C[C@H](CC(=O)NC(C)(C)C)C(=O)N2CCc3c([nH]c4ccc(Cl)cc34)[C@]12C)C(C)C | 21.3% |
| Oc1c(CN2CCCC2)cc(COCc2ccccc2)c2cccnc12 | 16.4% |
| CN(CC(=O)O)C(=O)c1ccccc1 | 28.8% |
| CCCCN(CCCC)CCC(O)c1cc2c(Cl)cc(Cl)cc2c2cc(C(F)(F)F)ccc12 (centres undefined) | 110% (active) |
| O=S(=O)(NC1CC2CCC1C2)c1ccc(Cl)cc1 (centres undefined) | 104% (active) |
| O=C(Nc1ccccc1)Oc1cccc2cccnc12 | 104% (active) |
| NNc1cccc(C=Cc2ccccc2)cc1=O | 17.2% |
| CCCCCCCCCCOC(=O)Cn1c(COc2cccc(OC)c2)[n+](C)c2ccccc21 | -14.9% |
| c1ccc(CCc2ccccn2)cc1 | 12.1% |
| CCN(CC)S(=O)(=O)c1ccc(N2CCCC2)c(NC(=O)c2ccc([N+](=O)[O-])o2)c1 | 7.78% |
| O=C(/C=C/c1ccc(Cl)c([N+](=O)[O-])c1)c1cccnc1 | 104% (active) |
| Oc1ccc(-c2nc3ccccc3nc2-c2ccc(O)cc2O)c(O)c1 | 6.66% |
| O=C(O)c1ccc(NN=CC2=C(N3CCOCC3)/C(=C/c3ccccc3)CC2)cc1 | -30.6% |
| O=[N+]([O-])c1ccc(C=Nc2ccc(Cl)cc2Cl)s1 | 110% (active) |
| CC(=O)CCC(=O)c1ccc2ccccc2c1 | 14.9% |

| Structure (SMILES) | inhibition |
| --- | --- |
| O=C1C=C(c2ccc(Cl)cc2)C(=O)N1Nc1ccccc1 | 134% (active) |
| Cc1nnsc1C(=O)N/N=C/c1ccccc1Cl | 1.6% |
| COc1ccc(NC(=O)N2CCCC(c3nc(-c4ccc(F)cc4)no3)C2)cc1 (centres undefined) | -5.6% |
| COc1ccc(Cl)cc1C=CC=Nc1ccc(S(N)(=O)=O)cc1 | 4.35% |
| Cc1ccc(S(=O)(=O)N2CCN(C(=O)COC(=O)/C=C/c3cccc(Cl)c3)CC2)c(C)c1 | 4.86% |
| O=C(CC(O)(C(F)(F)F)C(F)(F)F)Nc1ccc(Cl)c(Cl)c1 | 123% (active) |
| COc1ccc2c(c1)C(=O)CC(c1ccccc1)O2 (centres undefined) | -30% |
| O=C(O)C(CCc1ccccn1)c1ccccc1 (centres undefined) | -16% |
| Oc1c(Cl)cc(Cl)c(Cl)c1Cc1c(O)c(Cl)cc(Cl)c1Cl | 108% (active) |
| O=C(OC12CC3CC(CC(C3)C1)C2)c1ccc(NCc2cc(O)ccc2O)cc1 | 124% (active) |
| Cc1ccc(CS(=O)(=O)c2ncc(Cl)c(C(=O)Nc3nnc(C)s3)n2)cc1 | 7.63% |
| COc1ccc(-c2nn(-c3ccccc3)cc2/C=N/Nc2ccccn2)cc1OC | -22% |
| Cc1cccc(C)c1NC(=O)C(c1ccccc1)N1CC(=O)Nc2ccccc21 (centres undefined) | -3.52% |
| COc1ccc(CCC(=O)Nc2ccc(Cl)c(S(=O)(=O)N3CCOCC3)c2)cc1OC | -12.1% |
| O=C(Nc1ccccc1Cl)/C(Cl)=C(\Cl)S(=O)c1ccccc1 (centres undefined) | 127% (active) |
| C#CCOCCOCCOCCNc1nc(N2CCOCC2)nc(N2CCN(C(=O)[C@H](Cc3ccc(O)cc3)n3cc(CCO)nn3)CC2)n1 | 2.07% |
| O=C(Cc1ccccc1)NC(=S)Nc1ccc(N2CCCCC2)cc1 | -35.9% |
| CC(CN1CCOCC1)OC(=O)c1ccc(Cl)cc1Cl (centres undefined) | -17.2% |
| Oc1[nH]c2ccccc2c1N=Nc1c(F)c(F)c(F)c(F)c1F | -34.3% |
| COc1ccccc1C(=O)c1ccccc1C(=O)c1ccccc1 | -29.9% |
| CSc1ncnc2c1ncn2CC(=O)C1CCC2C3CCC4=CC(=O)CCC4(C)C3CCC12C (centres undefined) | 17% |
| O=S(=O)(NC1CCCCC1N1CCCCC1)c1ccc(Cl)cc1 (centres undefined) | -25% |
| CCCCN(C(=O)CSCc1ccc(C)cc1)c1c(N)n(Cc2ccccc2)c(=O)[nH]c1=O | -17.2% |

| Structure (SMILES) | inhibition |
| --- | --- |
| O=C(/C=C/c1cccc([N+](=O)[O-])c1)N1CCN(Cc2ccccc2)CC1 | 0.555% |
| C=CC[C@@H](Cc1ccc(F)cc1)C(=O)OC[C@H]1CCCN1C(=O)[C@H](CC=C)CC(=O)N(CCO)Cc1ccccc1 | 6.25% |
| CC(C)C[C@H]1CN([C@@H](CC(C)C)CN2CCC[C@@H]2CN2C(=O)C(=O)NC[C@@H]2Cc2ccccc2)C(=O)C(=O)N1CCc1ccccc1 | 1.81% |
| COc1ccc(-c2nc3cc(C)ccn3c2NC2CCCCC2)cc1SC1CCCCC1 | 9.74% |
| O=S(=O)(NC1CC1)c1ccc(Cl)cc1 | -7.47% |
| Cc1c[n+]([O-])ccc1[N+](=O)[O-] | 4.7% |
| O=C(Cn1c[n+](CC(=O)c2ccc([N+](=O)[O-])cc2)cn1)c1ccc([N+](=O)[O-])cc1 | -20.5% and -1.84% |
| C#CCOCCOCCOCCNc1nc(N2CCN(C(=O)Cn3cc(CCO)nn3)CC2)nc(N2CCN(C(=O)[C@H](CCCCN)n3cc(CCCC)nn3)CC2)n1 | -9.73% |
| CC(=O)OCC1(O)CC23CCC4c5ccoc5CCC4(C)C2CCC1C3 (centres undefined) | -29.4% |
| Cc1cc2c(cc1C)NC1(C[C@H]3CCC(=O)N4CC[C@@H](C1)[C@@H]34)C(=NC(C)(C)CC(C)(C)C)N2 (some centres undefined) | 3.65% |
| O=C1/C(=C\c2ccc(O)cc2)CCC1CNc1ccc(Cl)cc1 (centres undefined) | 42.3% |
| COc1ccc(OCc2cn3c(C)cc(C)nc3n2)cc1 | -13.7% |
| O=C(CSc1ccc(-c2ccco2)nn1)Nc1cccc(F)c1 | -6.54% |
| O=C(Nc1cccnc1)c1ccc(Cl)c([N+](=O)[O-])c1 | 15.1% |
| COc1ccc(/C=C/C(=O)c2cc(Br)ccc(=O)c2O)cc1 | 99.7% (active) |
| OCC1(CO)CC2(C1)CC(CO)(CO)C2 | 6.26% |
| Cc1nc2nc(SCC(=O)NCc3ccco3)nn2c(C)c1Cc1ccccc1 | -0.223% |
| CC1=C/C(=N\OS(=O)(=O)c2ccccc2)C=CC1=O | 100% (active) |
| CCOC(=O)C1CCCN(C(=O)CN(c2ccc(OC)cc2)S(=O)(=O)c2c(C)noc2C)C1 (centres undefined) | 14.1% |
| CSCCC(NC(=O)COc1ccccc1)C(=O)OCc1ccc(Cl)cc1 (centres undefined) | 6.52% |
| COc1ccc(-c2ccc3c(c2)[C@@H]2C[C@H](N(C)S(=O)(=O)c4ccccc4)[C@H]([C@H](C)O)C(=O)N2CC3)cc1 | 6.39% |
| Cc1cccc(C=CC(=O)c2ccc(Cl)cc2)c1 | 5.15% |
| COc1cc(/C=C/c2ccc(/C=C/c3cc(OC)c(OC)c(OC)c3)cc2)cc(OC)c1OC | -3.68% |

| Structure (SMILES) | inhibition |
| --- | --- |
| CC(=O)Oc1ccccc1C1=NN(C(C)=O)C(c2ccccc2)C1 (centres undefined) | 6.42% |
| O=C(CN1C(=O)NC2(CCCCCCC2)C1=O)NCc1ccc(F)cc1 | 12.2% |
| COc1ccc(Cn2cc(CN3CCS(=O)(=O)N(Cc4ccc(-c5cccc(Cl)c5)cc4)C(C)C3=O)nn2)cc1 (centres undefined) | -24.7% |
| CC(C)NC(=O)c1ccc(Cl)cc1Cl | -8.78% |
| Cc1ccc(OCCCn2c(=O)oc3ccccc32)cc1 | -16.3% |
| COc1ccc(C2=Nn3c(nnc3-c3ccccc3OC)SC2)cc1OC1CCCC1 | 1.24% |
| C=CC(=O)Nc1ccc(Nc2ccnc(Nc3ccc(N4CCN(C)CC4)cc3)n2)cc1 | 1.37% |
| CCN(CC)CCCC(C)n1c2nc(=O)[nH]c(=O)c-2nc2cc(Cl)ccc21 (centres undefined) | -9.23% |
| O=C(O)CC1=C(Nc2ccccc2)C(=O)N(c2ccccc2)C1c1ccc(Cl)cc1 (centres undefined) | -10.5% |
| C/C(=N\Nc1ccc(Cl)nn1)c1ccccc1O | 2.56% |
| C=CCOC(=O)N1CCC2CC1c1cc(-c3ccc(OC)cc3)ccc12 (centres undefined) | -3.16% |
| CC1=CC(=NNS(=O)(=O)c2ccc([N+](=O)[O-])cc2)CC(C)(C)C1 | -10.2% |
| CCCN(CCC)S(=O)(=O)c1cc2c(cc1Br)CCN2C(=O)CC | -17.7% |
| Oc1ccccc1C1=NN(c2ccccc2)C(c2ccccc2)C1 (centres undefined) | 106% (active) |
| Oc1ccc(Br)cc1/C=N/Nc1ccccn1 | 107% (active) |
| Cc1cccc(NC(=O)c2nc(S(=O)(=O)Cc3ccccc3)ncc2Cl)c1 | 98.3% (active) |
| COC(=O)/C=C\C(=O)Nc1cccc([N+](=O)[O-])c1 | 106% (active) |
| O=C(CCNC(=O)c1ccccc1)Nc1nc2ccccc2s1 | -3.35% |
| CC(=O)Oc1ccc(OC(C)=O)c2c1C1C=CC2CC1 | -4.99% |
| CSc1ncc(Cl)c(C(=O)Nc2cc(C)ccc2C)n1 | 7.23% |
